Results on 88 compounds are retold here after publication PMC4336329 (PLoS ONE, 2015).

In all, about 310,000 compounds went through this assay and about 14,000 (4.5%) showed an effect of 50% or more. Effects have a minus sign here. What follows is part of a selection rich in strong results, with near analogues and random picks from the rest.
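Note: peak tail current of the secondary pulse compared with the same well before compound.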

The target in the test is human ether-à-go-go-related gene (hERG) potassium channel (human, UniProt Q12809). In words: primary screen, population patch clamp on CHO cells stably expressing hERG; higher = less effect of the substance.
human ether-à-go-go-related gene (hERG) potassium channel, sequence (Q12809 whole entry, looked up): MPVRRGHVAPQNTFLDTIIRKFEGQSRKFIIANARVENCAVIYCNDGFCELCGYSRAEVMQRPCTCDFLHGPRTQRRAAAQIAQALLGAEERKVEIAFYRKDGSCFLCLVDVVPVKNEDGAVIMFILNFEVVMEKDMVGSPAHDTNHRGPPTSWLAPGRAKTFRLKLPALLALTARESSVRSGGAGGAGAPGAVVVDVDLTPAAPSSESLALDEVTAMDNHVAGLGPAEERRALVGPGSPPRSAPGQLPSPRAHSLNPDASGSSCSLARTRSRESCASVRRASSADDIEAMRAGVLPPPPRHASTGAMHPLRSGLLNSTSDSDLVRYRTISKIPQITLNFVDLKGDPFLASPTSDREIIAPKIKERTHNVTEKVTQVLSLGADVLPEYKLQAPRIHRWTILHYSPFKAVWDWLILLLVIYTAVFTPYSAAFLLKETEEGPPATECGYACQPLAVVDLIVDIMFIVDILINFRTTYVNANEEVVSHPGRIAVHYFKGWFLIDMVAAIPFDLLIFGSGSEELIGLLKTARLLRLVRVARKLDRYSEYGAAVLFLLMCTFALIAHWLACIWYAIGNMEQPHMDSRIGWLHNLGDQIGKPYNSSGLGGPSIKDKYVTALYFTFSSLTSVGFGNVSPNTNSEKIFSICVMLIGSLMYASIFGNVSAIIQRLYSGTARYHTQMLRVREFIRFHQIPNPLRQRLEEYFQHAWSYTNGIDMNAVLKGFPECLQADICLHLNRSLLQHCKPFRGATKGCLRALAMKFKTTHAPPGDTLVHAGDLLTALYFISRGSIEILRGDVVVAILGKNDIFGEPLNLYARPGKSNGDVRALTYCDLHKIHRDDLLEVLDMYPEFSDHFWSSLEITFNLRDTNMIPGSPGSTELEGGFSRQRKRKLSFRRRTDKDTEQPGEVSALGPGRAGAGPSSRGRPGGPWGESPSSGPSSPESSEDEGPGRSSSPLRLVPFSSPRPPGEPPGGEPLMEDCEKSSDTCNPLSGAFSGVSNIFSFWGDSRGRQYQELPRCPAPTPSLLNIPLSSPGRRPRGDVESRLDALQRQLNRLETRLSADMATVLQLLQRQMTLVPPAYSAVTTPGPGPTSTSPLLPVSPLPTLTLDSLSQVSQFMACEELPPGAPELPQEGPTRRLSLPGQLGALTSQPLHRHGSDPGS
Regarding `CCN(CC)S(=O)(=O)c1ccc(N2CCOCC2)c(NCC(=O)Nc2ccc(F)cc2)c1`, the “hERG current change (%, negative = inhibition) at 10uM” value is reported as 12.3%.
For `OCCN=C1CCCc2c1[nH]c1ccc(Cl)cc21`, the “hERG current change (%, negative = inhibition) at 10uM” value was -18%.
As to `Br.CCCN(CCC)C1CCc2ccc(O)cc2C1` (stereo not shown), the “hERG current change (%, negative = inhibition) at 10uM” value is -70%.
In the case of `Cn1c(=O)c2c(nc(NCc3ccc4c(c3)OCO4)n2Cc2ccc(F)cc2)n(C)c1=O`, the “hERG current change (%, negative = inhibition) at 10uM” value is reported as -5.77%.
For `Cl.OCCN1CCN(CC/C=C2/c3ccccc3Sc3ccc(Cl)cc32)CC1`, the “hERG current change (%, negative = inhibition) at 10uM” value was -68.8%.
For `O=S1(=O)CCN=C2SC3=C(CCCC3)N21`, the “hERG current change (%, negative = inhibition) at 10uM” value was 1.25%.
The figure for `O=C(NCCN1CCOCC1)c1cc(Sc2ccc(F)cc2F)nc2ccccc12` is -42.8%; for `Cc1ccc2nc(NC(=O)CSc3nc(=O)n(CCN(C)C)c4c3CCCC4)sc2c1` it is -50.2%; for `COc1ccc(CNC2CCN(Cc3ccccc3)CC2)cc1` it is -54.2%.
Turning to `CCc1cccc(OCCCn2ccnc2)c1.O=C(O)C(=O)O`, the “hERG current change (%, negative = inhibition) at 10uM” value is -25.7%.
In the case of `CC(=O)CCn1cnc([N+](=O)[O-])n1` it was 23%.
In the case of `C=CCn1c(SCC(=O)N(CC)C2CCS(=O)(=O)C2)nc2cc(C(=O)O)ccc2c1=O` (stereo not shown) it was 5.01%.
As for `O=C(CCCSc1nc2ccccc2[nH]1)N1CCN(c2ccc([N+](=O)[O-])cc2)CC1`, the “hERG current change (%, negative = inhibition) at 10uM” value is -79.9%.
In the case of `CC1CCN(CCOc2cc(Cl)ccc2Cl)CC1` it was -33.8%; in that of `Br.C1=C(c2ccccc2)N2CCN=C2S1`, -7.6%; in that of `O=C(O)c1cc([N+](=O)[O-])ccc1NCc1ccccn1`, 12.7%.
In the case of `NC(=O)c1ccsc1NC(=O)CS(=O)(=O)c1ccc(F)cc1` it was -68.2%; in that of `Cc1ccc(OCCOCCN2CCCCC2)c([N+](=O)[O-])c1.O=C(O)C(=O)O`, -37.5%; in that of `CC(=O)Nc1cccc(OCC(=O)NS(=O)(=O)c2ccc(C)cc2)c1`, 1.18%.
For `COc1ccc(-n2cc(-c3ccc(Br)cc3)[nH]c2=S)cc1`, the “hERG current change (%, negative = inhibition) at 10uM” value is 18%.
For the compound `CN=c1sc2ccccc2n1CC(O)COc1ccccc1` (stereo not shown), the “hERG current change (%, negative = inhibition) at 10uM” value is given as -57.5%.
On to `Cc1ccc(Nc2nc(N)nc(CCl)n2)c(C)c1`, for which the “hERG current change (%, negative = inhibition) at 10uM” value is 16.1%.
For `Cc1ccc(C)c(OCCCN2CCCC2)c1.O=C(O)C(=O)O`, the “hERG current change (%, negative = inhibition) at 10uM” value was -54.9%.
The figure for `C/C(=N\NC(=O)c1ccc(F)cc1)c1cccc(NC(=O)c2cccc(F)c2)c1` is 21.3%; for `COCCN(CCOC)S(=O)(=O)c1ccc(OC)cc1` it is 8.79%; for `COC(=O)c1ccc(/C=C/C(=O)OCC(=O)Nc2ncc(Cl)cc2Cl)cc1` it is -19.9%.
On to `COc1cc(C(O)P(=O)(OCCC(C)C)c2ccc(N(C)C)cc2)cc(OC)c1OC` (stereo not shown), for which the “hERG current change (%, negative = inhibition) at 10uM” value was 10.9%.
As to `O=C1COc2ccc(-c3n[nH]c(=O)c4ccccc34)cc2N1`, the “hERG current change (%, negative = inhibition) at 10uM” value is listed as -2.91%.
Regarding `O=C1CN(C(=O)CSc2ccc(-c3ccc(F)cc3)nn2)c2ccccc2N1`, the “hERG current change (%, negative = inhibition) at 10uM” value is -42.5%.
As to `CS(=O)(=O)N(CC(=O)N1CCCCC1)c1cccc(F)c1`, the “hERG current change (%, negative = inhibition) at 10uM” value is listed as 13%.
As to `O=C(NCCC(=O)N(CCc1ccccc1)Cc1ccccc1)c1ccccc1Cl`, the “hERG current change (%, negative = inhibition) at 10uM” value is on record as -72.9%.
`CCOc1ccc(C(=O)Nc2ccc(N3CCN(C(C)=O)CC3)cc2)cc1[N+](=O)[O-]`: the “hERG current change (%, negative = inhibition) at 10uM” value is -45.5%.
Consider `CC(NS(C)(=O)=O)C(c1cccs1)N1CCN(c2ccccc2F)CC1` (stereo not shown), for which the “hERG current change (%, negative = inhibition) at 10uM” value came to 6.04%.
As to `CC(=O)N1CCN(C2=Nc3cccc4cccc2c34)CC1`, the “hERG current change (%, negative = inhibition) at 10uM” value is recorded as -46%.
Take `Cc1cc(OCC(=O)Nc2cccnc2)c2c(C)cc(=O)oc2c1`: the “hERG current change (%, negative = inhibition) at 10uM” value was 4.24%.
As to `CCOc1ccc(Nc2ccnc3cc(Cl)ccc23)cc1`, the “hERG current change (%, negative = inhibition) at 10uM” value is on record as -7.97%.
Take `O=C(c1cccc(C(F)(F)F)c1)C1CCCN(C(=O)CCc2cnccn2)C1` (stereo not shown): the “hERG current change (%, negative = inhibition) at 10uM” value is -15.6%.
As for `Cc1c(/C(O)=C2/C(=O)C(=O)N(CCN3CCOCC3)C2c2cccs2)cnn1-c1ccccc1` (stereo not shown), the “hERG current change (%, negative = inhibition) at 10uM” value is 13.6%.
Consider `CCOc1ccc(C(=O)Nc2ncn[nH]2)cc1`, for which the “hERG current change (%, negative = inhibition) at 10uM” value is reported as 19.1%.
Consider `O=C(Nc1cccc(Cl)c1)c1nc[nH]c1C(=O)N1CCc2ccccc2C1`, for which the “hERG current change (%, negative = inhibition) at 10uM” value was determined as -15.6%.
On to `Cc1ccc(S(=O)(=O)N2CCCCC2)cc1C(=O)c1nccn1C`, for which the “hERG current change (%, negative = inhibition) at 10uM” value is -2.56%.
In the case of `CCOc1ccc2oc(C(=O)N3CCN(Cc4ccccc4)CC3)c(C)c2c1` it was -18.4%; in that of `CC(C)CSc1nsc(N)n1`, 23.1%; in that of `COc1cccc(NC(=O)NNS(=O)(=O)c2ccc(OC)cc2OC)c1`, -3%.
Turning to `O=C(Nc1cc([N+](=O)[O-])ccc1F)C1CC1`, the “hERG current change (%, negative = inhibition) at 10uM” value is -4.7%.
Regarding `COc1cccc(SCC(=O)N2CCN(c3ccccc3)CC2)c1`, the “hERG current change (%, negative = inhibition) at 10uM” value was found to be -1.23%.
Consider `CCOc1ccc(N/C=C/C(=O)c2ccc(OC)cc2)c([N+](=O)[O-])c1`, for which the “hERG current change (%, negative = inhibition) at 10uM” value was 24.5%.
Regarding `CC(=O)Nc1ccc(NC(=O)C2CCN(C(=O)c3ccc([N+](=O)[O-])cc3)CC2)cc1`, the “hERG current change (%, negative = inhibition) at 10uM” value is -0.926%.
Regarding `Cc1ccc(S(=O)(=O)N(C)C)cc1[N+](=O)[O-]`, the “hERG current change (%, negative = inhibition) at 10uM” value amounted to -4.14%.
In the case of `Cc1ccccc1-c1nc(CN2CCC(C(=O)NC3CCN(Cc4ccccc4)CC3)CC2)c(C)o1` it was -43%; in that of `CCCCn1c(SC(C)C(=O)c2ccc(OC)cc2)nc2cc(S(N)(=O)=O)ccc21` (stereo not shown), -18.1%; in that of `COCC1CCCCC1OS(N)(=O)=O` (stereo not shown), 5.38%.
In the case of `CCOc1cccc(N2CCN(CCNC(=O)Nc3ccc(C)cc3)CC2)c1C` it was -57%; in that of `O=S(=O)(NCCN1CCCC1)c1ccc(Br)cc1`, -8.08%.
In the case of `O=C(COc1cccc2c1CCN(Cc1ccc(Cl)cc1)C2=O)N1CCOCC1` it was -60.2%; in that of `COc1cccc(N2CCN(c3ccc4nnc(CCC(=O)N5CCC(C)CC5)n4n3)CC2)c1`, -66.4%; in that of `CCOC(=O)c1ccc(N2C(=O)Cc3ccccc3C2=O)cc1`, 20.9%.
Take `C=CCNC(=O)C1CC2Cn3c(nc4cc(C)c(C)cc43)C2N1C` (stereo not shown): the “hERG current change (%, negative = inhibition) at 10uM” value was determined as -7.6%.
The figure for `O=c1[nH]c2ccccc2cc1CN(Cc1cccnc1)S(=O)(=O)c1ccc(Cl)cc1` is -56.2%; for `CC(=Nc1ccc2c(c1)CCC2)c1c(O)n(C)c(=O)n(C)c1=O` it is -3.93%.
Regarding `NC(=S)NNc1c(F)c(F)c(F)c(F)c1F`, the “hERG current change (%, negative = inhibition) at 10uM” value is given as 28.9%.
In the case of `CCn1cc(C(=O)N2CC(C)CC(C)C2)c(=O)c2cc(S(=O)(=O)N(C)C)ccc21` (stereo not shown) it was -8.98%.
Consider `COc1ccc2nc(C)cc(Nc3ccccc3O)c2c1.Cl`, for which the “hERG current change (%, negative = inhibition) at 10uM” value worked out at -20.3%.
As for `CC(C(=O)Nc1cccc(Br)c1)c1ccc([N+](=O)[O-])cc1` (stereo not shown), the “hERG current change (%, negative = inhibition) at 10uM” value is -47.3%.
The figure for `CN(C)CCCN(C(=O)COc1ccccc1)c1nc2cc3c(cc2s1)OCO3.Cl` is -65.4%.
For the compound `COCCCN1CC(=O)N2C(c3cccc(OC)c3)c3[nH]c4ccccc4c3C[C@H]2C1=O` (stereo partly shown), the “hERG current change (%, negative = inhibition) at 10uM” value came out at -14.3%.
Turning to `OCCC1CN(Cc2cccc3nonc23)CCN1Cc1ccsc1` (stereo not shown), the “hERG current change (%, negative = inhibition) at 10uM” value is given as -52.6%.
As to `CCOC(=O)c1cc(-c2ccc(OC(F)F)cc2)nc2nc(SC)[nH]c(=O)c12`, the “hERG current change (%, negative = inhibition) at 10uM” value is reported as -42.7%.
`Cl.O=C(NC1CCN(Cc2ccccc2)CC1)c1cc(-c2ccccn2)nc2ccccc12`: the “hERG current change (%, negative = inhibition) at 10uM” value was -69.4%.
`O=C(/C=C/c1cccc(F)c1)N1CCN(c2ccccn2)CC1`: the “hERG current change (%, negative = inhibition) at 10uM” value is on record as -118%.
Regarding `COc1ccc2cc(CCNC(=O)c3cccc([N+](=O)[O-])c3)c(=O)[nH]c2c1`, the “hERG current change (%, negative = inhibition) at 10uM” value is -79.2%.
Consider `COc1ccc(OC)c(NC(=O)C2CCCN(S(=O)(=O)c3c(C)noc3C)C2)c1` (stereo not shown), for which the “hERG current change (%, negative = inhibition) at 10uM” value amounted to -16.8%.
The figure for `Cc1ccc(C(=O)NCC2CCCO2)cc1[N+](=O)[O-]` (stereo not shown) is 4.29%; for `CC(=O)Nc1ccc2nc(SCC(=O)N3CCOCC3)sc2c1` it is 18.9%; for `Cc1ccc(S(C)(=O)=NS(=O)(=O)c2cccc3nsnc23)cc1` (stereo not shown) it is 7.47%.
The figure for `NC(=O)CSc1nnc(-c2cccs2)n1Cc1ccco1` is -13.9%.
Turning to `CC(=O)N/C(=C\c1ccccc1)C(=O)N1CCOCC1`, the “hERG current change (%, negative = inhibition) at 10uM” value came to 20.1%.
As for `CCOC(=O)C1CCCN(C(=O)c2cnn3c(C(F)F)cc(-c4ccc(C)cc4)nc23)C1` (stereo not shown), the “hERG current change (%, negative = inhibition) at 10uM” value is recorded as -38.4%.
On to `O=C(NCc1ccco1)C1CCN(Cc2ccc(F)cc2)CC1.O=C(O)C(=O)O`, for which the “hERG current change (%, negative = inhibition) at 10uM” value is -15.4%.
As to `O=C(CCN1C(=O)/C(=C/c2ccc(Cl)cc2)SC1=S)NCCCn1ccnc1`, the “hERG current change (%, negative = inhibition) at 10uM” value is listed as -23.4%.
In the case of `CCOC(=O)c1ccc(CN2Cc3ccccc3C2=O)cc1` it was 2.17%; in that of `COC(=O)CN1C(CN2CCOCC2)=Nc2ccc(Br)cc2C1c1ccccc1` (stereo not shown), -75.3%; in that of `O=C(CN1c2ccccc2S(=O)(=O)c2ccccc21)NCc1ccccc1`, 9.11%.
On to `Cc1ccc(C)c(NS(=O)(=O)c2ccc(-c3cnc(C4CC4)o3)cc2)c1`, for which the “hERG current change (%, negative = inhibition) at 10uM” value is 4.27%.
As for `O=Cc1c(NCc2ccccc2F)c2ccccc2[nH]c1=O`, the “hERG current change (%, negative = inhibition) at 10uM” value stood at 13.8%.
`O=c1c(Cc2ccccc2)c(O)ccn1C1CCCCCCC1`: the “hERG current change (%, negative = inhibition) at 10uM” value amounted to 10.1%.
`Cc1ccc(OCC(=O)N2CCN(CC3CC4C=CC3C4)CC2)cc1.O=C(O)C(=O)O` (stereo not shown): the “hERG current change (%, negative = inhibition) at 10uM” value is -24.3%.
On to `CC1COc2c(N3CCN(C)CC3)c(F)cc3c(=O)c(C(=O)O)cn1c23` (stereo not shown), for which the “hERG current change (%, negative = inhibition) at 10uM” value is on record as 18.2%.
